MCF10A rereplic – A quantitative high throughput screen for small molecules that induce DNA re-replication in MCF 10a normal breast cells; MCF 10A DNA re-replication, Hoechst nuclear intensity, 48 h; Potency, µM (titrated, usually from 46.1 µM), for the others: top-dose activity, positive = re-replication, actives largely listed as activators; hit rate 2.9% among 350,000; AID 624296, 2012; further: % of control where 0% means no effect; nearly all actives have a fitted effect of over 50% in size
HT1080 IDH1KD tx – qHTS for induction of synthetic lethality in tumor cells producing 2HG: qHTS for the HT-1080-IDH1KD cell line | HT-1080 IDH1 knockdown viability, ATP luminescence, 48 h | Potency, µM (highest dose often 46.1 µM), for inactives: top-dose activity, negative = toxicity, most hits filed as cytotoxic | hit rate 2% among 360,000;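 further: 0% = DMSO wells and -100% = cell-free medium wells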
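Assay cells: HT-1080 with IDH1 knockdown, 750 per well, RPMI/5% FBS. Exposure: 48 h at 37 °C following 2 h pre-incubation. Read: CellTiter-Glo luminescence; fitted concentration-response, curve class assigned.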
KB-V1 cytotox – qHTS assay for MDR1-selective chemotherapeutics: Primary screen using the drug-selected MDR subline cells KB-V1 | Potency, µM (series often up to 46.1 µM), usual class: cytotoxic | hit rate 3.4% among 400,000 | KB-V1 MDR cells viability, CellTiter-Glo, 72 h; further: on the % scale 0 is the no-effect control and ±100 the full control effect; nearly all actives have a fitted effect of over 60% in size
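KB-V1, DMEM (no phenol red) + 10% FBS; cpd pin-transferred, titration series; 72 h, 37 degrees C; CellTiter-Glo, luminescence. Data normalized, curve-fit.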
HT1080NT lethal – qHTS for induction of synthetic lethality in tumor cells producing 2HG: qHTS for the HT-1080-NT fibrosarcoma cell line; HT-1080-NT fibrosarcoma viability, CellTiter-Glo ATP luminescence, 48 h; hit rate 1.6% among 360,000; AID 686970, 2013; Potency, µM (highest dose often 46.1 µM), inactives show at the top dose activity, negative = less viability, actives largely listed as cytotoxic;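 further: NT is the 2HG producing partner of a matched IDH1 knockdown line; 0% = DMSO-treated cells and -100% = media-only wells without cells; nearly all actives have a fitted effect of over 55% in size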
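A 48-hour cytotoxicity screen used HT-1080-NT cells plated 2 hours before compound delivery. ATP-based CellTiter-Glo luminescence measured viability, normalized to DMSO and no-cell controls.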
KB-3-1 tox – qHTS assay for MDR1-selective chemotherapeutics: Primary screen using the parental adenocarcinoma cell KB-3-1 | KB-3-1 viability, CellTiter-Glo ATP luminescence, 72 h | Potency, µM (highest dose often 46.1 µM), most hits filed as cytotoxic | hit rate 1.4% among 400,000 | AID 1347075, 2019; further: on the % scale 0 is the no-effect control and ±100 the full control effect; nearly all actives have a fitted effect of over 60% in size
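Using CellTiter-Glo luminescence, growth of non-resistant KB-3-1 adenocarcinoma cells is assessed 72 h after pin-tool compound addition at 37 °C. Normalized responses across the concentration series yield fitted curves.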
SW480 rerep – A quantitative high throughput screen for small molecules that induce DNA re-replication in SW480 colon adenocarcinoma cells; SW480 DNA re-replication, Hoechst DNA content imaging, 48 h; Potency, µM (series often up to 46.1 µM), without a hit: at the top dose re-replication activation, most hits filed as activators; hit rate 1.8% among 340,000; further: % of control where 0% means no effect; nearly all actives have a fitted effect of over 55% in size
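Image-based read-out: total Hoechst fluorescence of nuclei (405 nm excitation, 500-530 nm emission), with hits raising the fraction of high-intensity nuclei. SW480 colon cells incubated 48 hr with compounds at 37 C.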
* = called active by the depositor; i = inactive; ? = inconclusive; . = no result shown. In the library only some 8% were active in any assay of this set; here they are far more common. The call rests on the fitted dose curve; in most records, active means well fitted curve in the direction sought with a large enough effect; inconclusive means small, poorly fitted or top-dose-only effect, or another doubt; inactive means no such curve, though single readings can be large; an effect the other way counts as inactive or inconclusive. Potency means the concentration at half of the fitted maximal effect.

SMILES	MCF10A rereplic	HT1080 IDH1KD tx	KB-V1 cytotox	HT1080NT lethal	KB-3-1 tox	SW480 rerep
O=C(O)c1ccccc1C(=O)Nc1cccc([N+](=O)[O-])c1	-6%	-1%	i	-4%	i	-1%
CN(C)c1ccc(/C=N/N(CCC(=O)NC(C)(C)C)C2=NS(=O)(=O)c3ccccc32)cc1	18µM*	17%	i	15%	i	18µM*
O=C(Nc1ccccc1)Nc1ccncc1	2%	-11%	i	-17%	i	-8%
C(=C\c1ccccc1)/CSc1nnc(-c2cnccn2)n1Cc1ccco1	1%	-17%	?	-16%	?	-3%
Nc1nonc1C(=O)NCCNC(=O)c1ccccc1F	-1%	11%	?	6%	i	-1%
Cc1ccccc1NS(=O)(=O)c1ccc(C(=O)NCC(c2ccccc2)N(C)C)cc1 (configuration not stated)	?	-26%	?	0%	i	-20%
COc1ccc(-c2nc(SCC(=O)NC3CCCCC3)n[nH]2)cc1	?	-21%	?	-4%	?	16µM*
Fc1ccc(C(CCNCc2cccs2)c2ccco2)cc1 (configuration not stated)	1%	?	i	?	i	5%
COc1cc(NC(=O)c2cnc(NCc3ccccc3)nc2C)cc(OC)c1OC	11%	?	10µM*	?	?	17%
CCC(=O)[C@@H](C)[C@@H](OC(C)=O)[C@H](C)C[C@@H](C)[C@H]1OC(=O)C[C@@]2(O)CC=C(C)C(O2)C(C)=CCCC[C@H](O[C@H]2C[C@@H](OC(N)=O)[C@H](OC(C)=O)[C@@H](C)O2)C=C[C@H](C)C[C@H]1C	.	1%	i	-5%	1.3µM*	.
Cc1ccc(Cn2nnc3c(=O)n(CC(=O)NCc4ccco4)cnc32)cc1	?	-12%	?	-15%	23µM*	?
N=c1c2ccccc2nc2n1CCCCCCCCCCC2	?	23µM*	?	?	i	6%
Cc1cccc(NC(=O)c2onc3c2CCCC3)n1	4%	?	13µM*	-28%	?	-9%
COc1ccc(C(=O)N[C@H](C(=O)Nc2nc3ccccc3[nH]2)C(C)C)cc1	?	5.8µM*	16µM*	5.8µM*	2.1µM*	9.2µM*
CNS(=O)(=O)c1ccc(NC(=O)c2cnn3c(C(F)F)cc(-c4ccccc4)nc23)cc1	-1%	-2%	?	21%	?	-5%
CCOC(=O)C1CCCN(C(=O)c2cccc(S(=O)(=O)N3CCCC3)c2)C1 (configuration not stated)	9%	0%	i	2%	i	-5%
c1coc(CNc2nc(N3CCCCC3)nc3ccccc23)c1	5%	?	?	?	?	-1%
Cc1ccc(-c2c[n+](CC(=O)Nc3nc(-c4ccccc4)cs3)c3n2CCC3)cc1	29%	23µM*	i	?	i	-1%
Cn1c(COc2ccc(Br)cc2)nnc1SC1CCc2ccccc2C1=O (configuration not stated)	?	-19%	16µM*	-16%	?	.
Cc1cccc(-n2c(SCC(=O)NCc3ccco3)nc3ccccc3c2=O)c1	?	?	10µM*	-22%	i	?
N#C/C(C(N)=O)=c1/ccc2c(c1)N1C3=C(CCCC3)CC3CCCCC31N=2 (configuration not stated)	-4%	-3%	23µM*	-3%	?	2%
Cc1cccc(N2CCN(C(=O)c3cccc(N4CCCC4=O)c3)C(C)C2)c1 (configuration not stated)	1.5µM*	2.6µM*	?	?	2.6µM*	?
COc1ccc(C(CNC(=O)CN2C(=O)NC3(CC(C)CC(C)(C)C3)C2=O)N2CCOCC2)cc1 (configuration not stated)	6%	-2%	i	12%	i	-13%
CC(C)(C)CC(C)(C)c1ccc(O)c(-n2nc3ccccc3n2)c1	27µM*	.	.	.	.	2%
